Columns and labels:
Assay in all cases: pooled miR-30 sensor sort-seq; sequence = guide strand
Settings in all cases: shRNA
[1] = biological target: EPHX2
[2] = biological target: ERCC2
[3] = biological target: ERCC8
[4] = biological target: ETFB
[5] = biological target: FAM113A
[6] = biological target: FABP9
[7] = biological target: FAM103A1
[8] = biological target: FAM111A
[9] = biological target: FAM162A
[10] = biological target: FAM151A
[11] = biological target: FAM154A
[12] = biological target: FAM151B
[13] = biological target: FAM178A
[14] = biological target: FAM22F

TGGTTCTTGGAAGTAGAGCTGG
sensor-assay potency score (higher = more potent) [1]: -0.725

TAGCTATAAACCACCACATTGG
sensor-assay potency score (higher = more potent) [2]: -1.42

ATTCTCACGAATCTGGAACTGG
sensor-assay potency score (higher = more potent) [2]: -0.416

TTTGATCCTGAGCACCGTCTTC
sensor-assay potency score (higher = more potent) [2]: -1.12

TCGTCTGTCTCTTTGATCCTGA
sensor-assay potency score (higher = more potent) [2]: -0.221

TTTGACTGAAATACACAGCAGT
sensor-assay potency score (higher = more potent) [3]: 0.0965

TAGAAGTTGAGCAACTTTCGAA
sensor-assay potency score (higher = more potent) [2]: 0.118

TTGAGCAGTAGATGAGTTTGGT
sensor-assay potency score (higher = more potent) [2]: 0.18

TATTTCTTGTCTGTGACCCTGT
sensor-assay potency score (higher = more potent) [3]: 1.1

TTCTTTTATGGAGAAATTCTTG
sensor-assay potency score (higher = more potent) [1]: -0.837

TGAATACACAAGTTTTTGCGGG
sensor-assay potency score (higher = more potent) [2]: 0.0838

TGACAGACTGGAAACGCTCAAA
sensor-assay potency score (higher = more potent) [2]: -0.97

TTGAGCTCCCGCATGTAGGAGA
sensor-assay potency score (higher = more potent) [2]: -0.477

TCTAGTACCAACTGCTACCAAA
sensor-assay potency score (higher = more potent) [3]: -1.28

ATTATCTGTACCAACAGTGAGG
sensor-assay potency score (higher = more potent) [3]: -0.965

TCACACCATCTGAACCACCTGA
sensor-assay potency score (higher = more potent) [3]: 0.0366

TCGAAGCTCTTCAATCACCTTC
sensor-assay potency score (higher = more potent) [2]: 0.181

TTCCCATCGACGTCCTTCCCAA
sensor-assay potency score (higher = more potent) [2]: -0.665

TGTAGGAGAACTGCTCGGGGTA
sensor-assay potency score (higher = more potent) [2]: -0.658

TCTGGCACAGTTCTTGAGCAGT
sensor-assay potency score (higher = more potent) [2]: -0.9

TTGGGGTAGATGTCCAGCGGGG
sensor-assay potency score (higher = more potent) [2]: -1.14

TCAATCTCTGGCACAGTTCTTG
sensor-assay potency score (higher = more potent) [2]: 0.0123

TTGAGCAACTTTCGAAGCTCTT
sensor-assay potency score (higher = more potent) [2]: -0.541

TTTCTTGTCTGTGACCCTGTAG
sensor-assay potency score (higher = more potent) [3]: -0.264

TGGAAGTCCAGGATCTTGGGGT
sensor-assay potency score (higher = more potent) [2]: 0.059

TTGCGCTGGATGCACACGCGCT
sensor-assay potency score (higher = more potent) [2]: -1.42

TATAGTTCATAAAATCTGCTGA
sensor-assay potency score (higher = more potent) [3]: 0.347

TTACTCTACTGTCAGCACTTGC
sensor-assay potency score (higher = more potent) [3]: -0.793

TCAAATTCCTCATAGAATCGGC
sensor-assay potency score (higher = more potent) [2]: -0.0111

TTAGCAAGGAGGGTGAGCGGGG
sensor-assay potency score (higher = more potent) [2]: -1.04

TTTAATTGTGATTTTGTTGTAG
sensor-assay potency score (higher = more potent) [3]: 0.555

TTCAGCACAGAATCTGAGGGGC
sensor-assay potency score (higher = more potent) [2]: 0.408

TCGATCTTCTTCTTCTTGGCTT
sensor-assay potency score (higher = more potent) [4]: -0.249

TCCGTGACCACACCGGTCCTGT
sensor-assay potency score (higher = more potent) [4]: -1.31

TAGCTCTCCATTGAGCAGCGAC
sensor-assay potency score (higher = more potent) [5]: -1.09

TTGATTGTTGTCTCTTTGCCAA
sensor-assay potency score (higher = more potent) [6]: -0.728

ATCTACTAGCAAACATCTCTTC
sensor-assay potency score (higher = more potent) [7]: -0.234

TCTTTTCTCAACCTCAACCTGA
sensor-assay potency score (higher = more potent) [8]: -0.463

TTCTTTTGATTGTTGTCTCTTT
sensor-assay potency score (higher = more potent) [6]: -0.11

TTAGTGTCCTGGAAAGAACTTT
sensor-assay potency score (higher = more potent) [6]: -0.461

TTGTCTTGCAACCGATTGCCTC
sensor-assay potency score (higher = more potent) [7]: -1.09

TATGTGGTTATCTTCCTTCTGC
sensor-assay potency score (higher = more potent) [8]: -0.217

TTTTCTGTGAATCTACTAGCAA
sensor-assay potency score (higher = more potent) [7]: -0.323

AACATCTCTTCAAACTTTGGAA
sensor-assay potency score (higher = more potent) [7]: -0.553

TGGAAGTGGACCATGTCGCTTC
sensor-assay potency score (higher = more potent) [5]: -0.111

TTGTTGTGTAGCAGCTGCTGGA
sensor-assay potency score (higher = more potent) [5]: -0.714

TTTGAGATCATTTCTAATCAAG
sensor-assay potency score (higher = more potent) [8]: -0.737

TATCTCTTTTCTGACAGCCTGG
sensor-assay potency score (higher = more potent) [8]: -0.766

TTACATTCCACTACCATTTTTT
sensor-assay potency score (higher = more potent) [6]: -0.986

TTGTTCTCTCAACACACAGGTG
sensor-assay potency score (higher = more potent) [8]: -0.868

TTTCCAATCATCATTCTCCAGA
sensor-assay potency score (higher = more potent) [8]: -0.625

ATAATGTCCATATTGCTGGGGA
sensor-assay potency score (higher = more potent) [7]: -0.0469

TTACATTTTTCATTGACTGAGT
sensor-assay potency score (higher = more potent) [8]: -0.373

TTGATGATCACCAGGTCCGGGG
sensor-assay potency score (higher = more potent) [5]: -0.983

TGTCCTGGAAAGAACTTTCTGT
sensor-assay potency score (higher = more potent) [6]: -0.208

TACTCTTTGATTCCTTCTGTGC
sensor-assay potency score (higher = more potent) [8]: -0.506

TTGTCATTTTCTGTGAATCTAC
sensor-assay potency score (higher = more potent) [7]: -0.838

TTGAGAGCCATATATAAGCTAC
sensor-assay potency score (higher = more potent) [8]: -0.708

TGTCTGTTGTCTTGCAACCGAT
sensor-assay potency score (higher = more potent) [7]: -1.2

TTCATATCTTGGTTTCTCCTGT
sensor-assay potency score (higher = more potent) [8]: 0.306

TTCAACCACATCCCGCCGCAGG
sensor-assay potency score (higher = more potent) [5]: -1.27

TTGAGCAGCGACCATATCTGGA
sensor-assay potency score (higher = more potent) [5]: -0.708

TTCTAATTCATCAACTGGCTGG
sensor-assay potency score (higher = more potent) [8]: 0.174

TCTCTCTGAGTGTCTGAGCCGC
sensor-assay potency score (higher = more potent) [5]: -0.879

TTCTTGTCTGTGTTGCGGGTAG
sensor-assay potency score (higher = more potent) [7]: -0.368

TATGGTGCTCTTTACTTTCCGG
sensor-assay potency score (higher = more potent) [6]: -0.345

TAGCACTGTAGAAGTTCCCTTC
sensor-assay potency score (higher = more potent) [5]: 0.54

TAGTGTCCTGGAAAGAACTTTC
sensor-assay potency score (higher = more potent) [6]: -1.06

TTCCAGAACATCCTCAAGGTAC
sensor-assay potency score (higher = more potent) [5]: -0.46

TCTACTAGCAAACATCTCTTCA
sensor-assay potency score (higher = more potent) [7]: -0.435

TACTAGCAAACATCTCTTCAAA
sensor-assay potency score (higher = more potent) [7]: -1.05

TTTCTGTGAATCTACTAGCAAA
sensor-assay potency score (higher = more potent) [7]: -1.27

TTTCCTTGTCTTTTAGCTCTTC
sensor-assay potency score (higher = more potent) [8]: 0.0612

TTTCTGGAGCAAGAGCACCAGG
sensor-assay potency score (higher = more potent) [5]: -1.16

TTAGAGATGAGGAAACATCTCT
sensor-assay potency score (higher = more potent) [9]: 0.0745

TAGCATATCTGTGAGCAGCTGT
sensor-assay potency score (higher = more potent) [10]: 0.652

TTGTCCAACAAATAATTCTCAG
sensor-assay potency score (higher = more potent) [11]: -0.941

TAGATAGCTGATCTTCACTCGC
sensor-assay potency score (higher = more potent) [9]: 0.225

TTCACTCGCATCTTGTTCTTTG
sensor-assay potency score (higher = more potent) [9]: -0.205

TATGAAACCAAAACACAGGAAA
sensor-assay potency score (higher = more potent) [12]: -1.05

TTTGATTTCTTTAACAGCCAAA
sensor-assay potency score (higher = more potent) [12]: -1.02

TTGTAGTCATCCTTGGTGGTGG
sensor-assay potency score (higher = more potent) [11]: 0.0888

TTAAAGTCTCGTGTCTTTGGGC
sensor-assay potency score (higher = more potent) [9]: 0.109

TTAATCTGAAGTGCAGGTCGGC
sensor-assay potency score (higher = more potent) [11]: -0.481

TTCCTCTGTCAGCTGCCGCAGG
sensor-assay potency score (higher = more potent) [10]: -0.626

TAATGTAAAGTAAATCTTCAAC
sensor-assay potency score (higher = more potent) [12]: -0.985

TTGGCTTGAAGGACTCTCTGGG
sensor-assay potency score (higher = more potent) [11]: 0.798

TTAGTCACATCCTCCAAGGGGA
sensor-assay potency score (higher = more potent) [11]: 0.0144

TTATCTCGAAACTCAGTGGTGT
sensor-assay potency score (higher = more potent) [11]: 0.244

TTTTATGGGGTAATCGTCCTGG
sensor-assay potency score (higher = more potent) [11]: 0.26

TAATCTGAAGTGCAGGTCGGCA
sensor-assay potency score (higher = more potent) [11]: -1.32

ATAGCTGATCTTCACTCGCATC
sensor-assay potency score (higher = more potent) [9]: -1.3

TTTTTGAAGCGACCTGACCATA
sensor-assay potency score (higher = more potent) [9]: -1.33

TATTGCTTTTCATAACTTCAGT
sensor-assay potency score (higher = more potent) [12]: -0.677

TTTGTATATCCTGTGACCCAAA
sensor-assay potency score (higher = more potent) [11]: -1.34

TTTTCCAGTCCAAATAGTCAGG
sensor-assay potency score (higher = more potent) [12]: -1.41

TAGACTTGGTGGACAGCAGTGT
sensor-assay potency score (higher = more potent) [10]: 0.813

TTGTTTTTTGTCATTTTAGGGA
sensor-assay potency score (higher = more potent) [11]: -0.361

TCACATAACCTAAAACAGCTTC
sensor-assay potency score (higher = more potent) [9]: -0.389

TTGAAATCCAGCTTGATGCCTT
sensor-assay potency score (higher = more potent) [12]: 0.157

AAGCTTGGTACTTATCTCGAAA
sensor-assay potency score (higher = more potent) [11]: -0.971

TATTTTCACTCCAAGATCCTGG
sensor-assay potency score (higher = more potent) [12]: -0.051

TGTCATAGTAGACTTGGTGGAC
sensor-assay potency score (higher = more potent) [10]: 0.221

TAGTTCTCGGTATATTCGGAGA
sensor-assay potency score (higher = more potent) [11]: -1.23

TCTTCTGCTGTAATCTGGCTAT
sensor-assay potency score (higher = more potent) [12]: -0.597

TAAAACAGCTTCCTGCTGCCAG
sensor-assay potency score (higher = more potent) [9]: -0.369

TTTGCCTTCCTCTGTCAGCTGC
sensor-assay potency score (higher = more potent) [10]: 0.237

ATGACCACCACAGACACACAGG
sensor-assay potency score (higher = more potent) [10]: -1.21

TTCTACAGCAGAAATACGGAAA
sensor-assay potency score (higher = more potent) [9]: -0.939

TAACCATGAAGATGCATCCTAC
sensor-assay potency score (higher = more potent) [9]: -0.864

TAGAGTATTATCACTGTTTGTT
sensor-assay potency score (higher = more potent) [12]: 0.198

TTAGCTGCATGATACCAGGTGA
sensor-assay potency score (higher = more potent) [12]: -0.378

TACAACTGCCAGACTTTTGAAA
sensor-assay potency score (higher = more potent) [12]: -0.597

TTTGCATCTATTACTTTGCTAT
sensor-assay potency score (higher = more potent) [12]: -0.561

ATAACCTAAAACAGCTTCCTGC
sensor-assay potency score (higher = more potent) [9]: -0.549

TCATCTTCCTTTTTGAAGCGAC
sensor-assay potency score (higher = more potent) [9]: -0.679

TTTGGTATCATAGATTCTCTTG
sensor-assay potency score (higher = more potent) [13]: -0.0968

TGAATGAATAGTGACTTCCTTC
sensor-assay potency score (higher = more potent) [13]: -0.297

TTGACAGGAGACTCTCCAGGGA
sensor-assay potency score (higher = more potent) [14]: -0.14

AAGCACAGCAGGGTCTTCGGAC
sensor-assay potency score (higher = more potent) [14]: -0.95

Reference: the OligoGym collection
